Assay results as given in the supplement of paper PMC12282887.
± gives the standard deviation of the averaged measurements.

Legend:
Test in all cases: promoter activity interaction Z-score (Lux/OD deviation from empty-vector control); higher = stronger promoter induction by the compound
[1] = tested on: E. coli BW25113 acrABp lux reporter
Summary of the method: (§1)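 E. coli BW25113, as wild type or one of three single-gene deletion strains, carried low-copy luxCDABE promoter reporters and grew in 40 µl LB Lennox in 384-well plates at 37°C, with OD600 and luminescence read every 30 min for 12 h. Each compound was run at four 1:2 dilutions in biological duplicates, integration spanned 0–8 h for wild type and 1–9 h for deletion strains, and wells under 10% of the median growth value were dropped. The score is the Z-transformed residual of growth-normalised luminescence fitted against a control.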

[2] = tested on: E. coli BW25113 micFp lux reporter
Summary of the method: as §1

[3] = tested on: E. coli BW25113 ompFp lux reporter
Summary of the method: as §1

[4] = tested on: E. coli BW25113 robp lux reporter
Summary of the method: as §1

[5] = tested on: E. coli BW25113 soxSp lux reporter
Summary of the method: as §1

[6] = tested on: E. coli BW25113 tolCp lux reporter
Summary of the method: as §1

[7] = 1.7 µg/ml, genetic background: wild type
[8] = 1.7 µg/ml, genetic background: ΔmarA
[9] = 1.7 µg/ml, genetic background: Δrob
[10] = 1.7 µg/ml, genetic background: ΔsoxS
[11] = 3.5 µg/ml, genetic background: wild type
[12] = 3.5 µg/ml, genetic background: ΔmarA
[13] = 3.5 µg/ml, genetic background: Δrob
[14] = 3.5 µg/ml, genetic background: ΔsoxS
[15] = 6.9 µg/ml, genetic background: wild type
[16] = 6.9 µg/ml, genetic background: ΔmarA
[17] = 6.9 µg/ml, genetic background: Δrob
[18] = 6.9 µg/ml, genetic background: ΔsoxS
[19] = 13.9 µg/ml, genetic background: wild type
[20] = 13.9 µg/ml, genetic background: ΔmarA
[21] = 13.9 µg/ml, genetic background: Δrob
[22] = 13.9 µg/ml, genetic background: ΔsoxS

NC(=O)c1cc[n+](CC2=C(C(=O)[O-])N3C(=O)[C@@H](NC(=O)[C@@H](c4ccccc4)S(=O)(=O)O)[C@H]3SC2)cc1 [Cefsulodin]
promoter activity interaction Z-score [1, 7]: 0.269 ± 0.15 | promoter activity interaction Z-score [1, 8]: 0.601 ± 0.24 | promoter activity interaction Z-score [1, 9]: -0.158 ± 0.15 | promoter activity interaction Z-score [1, 10]: -0.315 ± 0.077 | promoter activity interaction Z-score [1, 11]: 0.0267 ± 0.076 | promoter activity interaction Z-score [1, 12]: 0.343 ± 0.28 | promoter activity interaction Z-score [1, 13]: 0.17 ± 0.29 | promoter activity interaction Z-score [1, 14]: -0.28 ± 0.31 | promoter activity interaction Z-score [1, 15]: 0.306 ± 0.13 | promoter activity interaction Z-score [1, 16]: -0.189 ± 0.29 | promoter activity interaction Z-score [1, 17]: -0.455 ± 0.052 | promoter activity interaction Z-score [1, 18]: -0.399 ± 0.055 | promoter activity interaction Z-score [1, 19]: 0.379 ± 0.28 | promoter activity interaction Z-score [1, 20]: -0.532 ± 0.81 | promoter activity interaction Z-score [1, 21]: 0.198 ± 0.17 | promoter activity interaction Z-score [1, 22]: 0.0814 ± 0.14 | promoter activity interaction Z-score [2, 7]: 0.14 ± 0.014 | promoter activity interaction Z-score [2, 8]: -0.0463 ± 0.21 | promoter activity interaction Z-score [2, 9]: 0.0953 ± 0.35 | promoter activity interaction Z-score [2, 10]: -0.338 ± 0.047 | promoter activity interaction Z-score [2, 11]: 0.0738 ± 0.052 | promoter activity interaction Z-score [2, 12]: -0.0526 ± 0.14 | promoter activity interaction Z-score [2, 13]: -0.0549 ± 0.0043 | promoter activity interaction Z-score [2, 14]: -0.224 ± 0.027 | promoter activity interaction Z-score [2, 15]: 0.373 ± 0.2 | promoter activity interaction Z-score [2, 16]: -0.161 ± 0.17 | promoter activity interaction Z-score [2, 17]: 0.046 ± 0.26 | promoter activity interaction Z-score [2, 18]: -0.32 ± 0.14 | promoter activity interaction Z-score [2, 19]: 0.27 ± 0.18 | promoter activity interaction Z-score [2, 20]: -0.237 ± 0.007 | promoter activity interaction Z-score [2, 21]: -0.0142 ± 0.099 | promoter activity interaction Z-score [2, 22]: -0.324 ± 0.022 | promoter activity interaction Z-score [3, 7]: 0.0922 ± 0.034 | promoter activity interaction Z-score [3, 8]: -0.437 ± 0.1 | promoter activity interaction Z-score [3, 9]: 0.00718 ± 0.63 | promoter activity interaction Z-score [3, 10]: -0.453 ± 0.23 | promoter activity interaction Z-score [3, 11]: 0.101 ± 0.094 | promoter activity interaction Z-score [3, 12]: 0.0789 ± 0.37 | promoter activity interaction Z-score [3, 13]: -0.19 ± 0.099 | promoter activity interaction Z-score [3, 14]: -0.294 ± 0.097 | promoter activity interaction Z-score [3, 15]: 0.254 ± 0.0045 | promoter activity interaction Z-score [3, 16]: -0.42 ± 0.15 | promoter activity interaction Z-score [3, 17]: -0.561 ± 0.17 | promoter activity interaction Z-score [3, 18]: -0.258 ± 0.67 | promoter activity interaction Z-score [3, 19]: 2.4 ± 0.66 | promoter activity interaction Z-score [3, 20]: 1.43 ± 0.62 | promoter activity interaction Z-score [3, 21]: 1.29 ± 0.045 | promoter activity interaction Z-score [3, 22]: 0.329 ± 1.2 | promoter activity interaction Z-score [4, 7]: 0.353 ± 0.3 | promoter activity interaction Z-score [4, 8]: -0.684 ± 0.45 | promoter activity interaction Z-score [4, 9]: -0.402 ± 0.66 | promoter activity interaction Z-score [4, 10]: -0.564 ± 0.41 | promoter activity interaction Z-score [4, 11]: 0.22 ± 0.28 | promoter activity interaction Z-score [4, 12]: -0.459 ± 0.031 | promoter activity interaction Z-score [4, 13]: -0.153 ± 0.28 | promoter activity interaction Z-score [4, 14]: -0.0266 ± 0.11 | promoter activity interaction Z-score [4, 15]: 0.775 ± 0.033 | promoter activity interaction Z-score [4, 16]: -1.06 ± 0.66 | promoter activity interaction Z-score [4, 17]: -0.421 ± 0.63 | promoter activity interaction Z-score [4, 18]: -0.255 ± 0.017 | promoter activity interaction Z-score [4, 19]: -0.0503 ± 0.35 | promoter activity interaction Z-score [4, 20]: -0.32 ± 0.51 | promoter activity interaction Z-score [4, 21]: -0.936 ± 0.25 | promoter activity interaction Z-score [4, 22]: -1.59 ± 0.21 | promoter activity interaction Z-score [5, 7]: 0.243 ± 0.14 | promoter activity interaction Z-score [5, 8]: 0.0161 ± 0.021 | promoter activity interaction Z-score [5, 9]: 0.337 ± 0.44 | promoter activity interaction Z-score [5, 10]: -0.145 ± 0.16 | promoter activity interaction Z-score [5, 11]: 0.223 ± 0.013 | promoter activity interaction Z-score [5, 12]: 0.0152 ± 0.069 | promoter activity interaction Z-score [5, 13]: 0.186 ± 0.38 | promoter activity interaction Z-score [5, 14]: 0.0422 ± 0.085 | promoter activity interaction Z-score [5, 15]: 0.195 ± 0.0077 | promoter activity interaction Z-score [5, 16]: -0.0335 ± 0.17 | promoter activity interaction Z-score [5, 17]: 0.0477 ± 0.44 | promoter activity interaction Z-score [5, 18]: -0.0923 ± 0.35 | promoter activity interaction Z-score [5, 19]: 0.167 ± 0.16 | promoter activity interaction Z-score [5, 20]: -0.302 ± 0.11 | promoter activity interaction Z-score [5, 21]: -0.117 ± 0.011 | promoter activity interaction Z-score [5, 22]: -0.0117 ± 0.15 | promoter activity interaction Z-score [6, 7]: 0.715 ± 0.94 | promoter activity interaction Z-score [6, 8]: -0.256 ± 0.052 | promoter activity interaction Z-score [6, 9]: 0.191 ± 0.14 | promoter activity interaction Z-score [6, 10]: -1.1 ± 0.63 | promoter activity interaction Z-score [6, 11]: -0.195 ± 0.71 | promoter activity interaction Z-score [6, 12]: -0.0142 ± 0.11 | promoter activity interaction Z-score [6, 13]: 0.0051 ± 0.65 | promoter activity interaction Z-score [6, 14]: -0.229 ± 0.0049 | promoter activity interaction Z-score [6, 15]: 0.976 ± 0.34 | promoter activity interaction Z-score [6, 16]: -0.562 ± 0.45 | promoter activity interaction Z-score [6, 17]: -0.0786 ± 0.68 | promoter activity interaction Z-score [6, 18]: -0.444 ± 0.1 | promoter activity interaction Z-score [6, 19]: -0.259 ± 0.34 | promoter activity interaction Z-score [6, 20]: -0.283 ± 0.28 | promoter activity interaction Z-score [6, 21]: -0.0472 ± 0.28 | promoter activity interaction Z-score [6, 22]: -0.088 ± 0.34
